According to the OligoGym collection:

molecular target: TRAPPC2; assay: pooled miR-30 sensor sort-seq; sequence = guide strand; conditions: shRNA
Further: reference of the scale not given here.

Row | Sequence | sensor-assay potency score (higher = more potent)
1 | TTTCTGTCAAATGCACTTGATC | -1.44
2 | TTCAAGTACATGTTGTTCGATA | -0.28
3 | ATGCACTTGATCGAATAGGAGA | -1.42
4 | TTGTCTTATGTCATGAAGCATA | -1.65
5 | TGTCAAATGCACTTGATCGAAT | -0.613
6 | TATTCCATCTTCTTGTCTTATG | -1.41
7 | TATATAAATCATAAACATCAGT | -0.905
8 | TTATTCCATCTTCTTGTCTTAT | -1.23
9 | TCGTTGAACTTGTCCACAGTTT | -0.427
10 | TTGATCGAATAGGAGAATTGGG | -0.578

molecular target: TRIL; assay: as above; conditions: shRNA

Row | Sequence | sensor-assay potency score (higher = more potent)
11 | TAGAAATCGCCCCTGCTGCTGG | -0.425
12 | ATGAACTTGTTGAAGTCGCATG | -1.34
13 | TTGCAGCTGCTGGTCATCCAGG | -1.05
14 | TTGACTAGACTCTCCAGGCCCT | -0.105
15 | TTGGTTATGAAGTTGCCGCCGA | -0.156
16 | TTGTACTGCAGGTCCAGCCGTC | -0.188
17 | TTCTTGTGCAGGTCTAGGGACT | -1.42
18 | TAGGTGAGCACGTCGTGGGGGC | -0.151
19 | TACAGCTCTTCCAGCCGCGAGA | -1.34
20 | TTGCACAGAATGAACTTGTTGA | 0.574
21 | AACTTGTTGAAGTCGCATGGGT | -0.301
22 | TTGCCGTCTAGATCCAGCCGAT | -0.561

molecular target: TRIM23; assay: as above; conditions: shRNA

Row | Sequence | sensor-assay potency score (higher = more potent)
23 | TAATCTGAGATTTCCTCTGTGA | 0.349
24 | TACAACAAACACAACAGCTTGA | 0.537
25 | TTTTGGTCCAATGTGAACTCGA | 0.0711
26 | TTGTAGAATGAGTAACTTGAGA | -0.898
27 | TTTTCCGTTAACAACTTTGCAA | -0.567
28 | TACATGTTCTGTGTGAGCCATT | -1.01
29 | TATGCACACAAACTACACCTGT | -0.275
30 | TAGTTTGACAACCTTCTTCCAA | -0.272
31 | TCAGCTAGAGGAACTCGCCTGT | 0.453
32 | TTCTTCTGCAGCTCCATACTGA | -0.628
33 | TTTCCGTTAACAACTTTGCAAG | -1.22
34 | AACTTCTGTAAACTGCTGCTGC | 0.168
35 | TTTAACTTAAACAAGATAGTAG | 0.417
36 | TGCAACTTCTGTAAACTGCTGC | 0.44
37 | TAAGCTCGAATACATGACCGGG | -0.886
38 | AACTCTACAATCATCCTGCTGC | 0.546
39 | TAAAATTGATGCTCGGATCTGA | 0.781
40 | TAGAGGAACTCGCCTGTGCTTT | -1.17
